# In PubChem BioAssay AID1851 (National Center for Advancing Translational Sciences (NCATS), 2009):
# Where “and” joins values, the source holds several entries; their conditions need not be identical. Equal entries are not always repeated. About 5,700 (36%) of roughly 16,000 compounds were called active. Not shown: some 24% with an inconclusive outcome. The list shows a part of the results. A number with no mark means an inactive call. The call rests on the fitted dose curve; in most records, active means well fitted curve in the direction sought with a large enough effect; inconclusive means small, poorly fitted or top-dose-only effect, or effect the other way; inactive means no such curve, though single readings can be large or run the other way.
# Target: Cytochrome P450 1A2 (Homo sapiens) (UniProt P05177)
# Sequence (P05177 whole entry, looked up): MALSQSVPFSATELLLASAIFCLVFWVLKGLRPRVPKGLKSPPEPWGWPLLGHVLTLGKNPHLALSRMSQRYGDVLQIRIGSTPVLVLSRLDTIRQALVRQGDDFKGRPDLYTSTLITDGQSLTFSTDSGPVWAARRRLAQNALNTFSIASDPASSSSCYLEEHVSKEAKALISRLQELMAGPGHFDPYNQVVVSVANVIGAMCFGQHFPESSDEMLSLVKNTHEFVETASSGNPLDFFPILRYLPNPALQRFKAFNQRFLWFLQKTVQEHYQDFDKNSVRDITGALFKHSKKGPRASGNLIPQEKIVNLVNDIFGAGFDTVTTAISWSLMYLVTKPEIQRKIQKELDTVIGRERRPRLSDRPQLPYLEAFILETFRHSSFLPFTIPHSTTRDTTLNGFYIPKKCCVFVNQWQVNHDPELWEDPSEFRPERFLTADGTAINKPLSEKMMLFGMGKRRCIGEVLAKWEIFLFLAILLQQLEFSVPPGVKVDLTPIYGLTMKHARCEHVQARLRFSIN
# Assay: Cytochrome panel assay with activity outcomes
# Conditions: recombinant CYP, pro-luciferin dealkylation, luminescence, p450-cyp1a2; series mostly up to 57.1 µM; activity, negative = inhibition: at the top concentration
# On the % scale 0 is the no-effect control and ±100 the full control effect.
SMILES,"activity, negative = inhibition",AC50
C=CCSC1=Nc2sccc2C2=NC(=O)CN12,,1.78 µM (active)
O=S(=O)(c1ccccc1)N1CCC[C@@]2(CCN(c3ccncc3)C2)C1,-29%,
COC(=O)Cn1c(CN(Cc2ccccc2)Cc2ccccc2)nc2c1c(=O)[nH]c(=O)n2C,-13.7%,
O=C(O)CCCCCCCC(=O)O,-15.8%,
Cc1ccccc1Cn1cc(NC(=O)CSc2nc3c(c(C(F)(F)F)n2)CCc2ccccc2-3)cn1,,7.08 µM (active)
CC1(C)N=C(N)N=C(N)N1CCCCc1ccccc1,-4.32% [at 2.29 µM],
COc1ccc(O[C@H]2C=C[C@@H](c3ccccc3)O[C@H]2COC(=O)N2CCCCC2)cc1,-4.44% [at 11.4 µM],
COc1ccc(S(=O)(=O)N2CCC(N3CCCCC3)CC2)cc1,8.73%,
COc1ccc(COC(=O)N/N=C2/C[C@@H](O)[C@@H](O)[C@@H]3[C@@H]4C(=O)N(c5cccc(Oc6ccccc6)c5)C(=O)[C@H]4CC[C@@H]23)cc1,-36.2% [at 11.4 µM],
COc1ccc(CNC(=O)c2csc(Cc3ccc(Cl)cc3)n2)cc1,,0.891 µM (active)
Cc1ccc2c(c1)nnn2C1CCN(S(=O)(=O)c2ccc(C(=O)N3C(C)CCCC3C)cc2)CC1 (stereo not given),-30.6%,
Cn1cccc1CC(=O)N/N=C\c1cccs1,,15.8 µM (active)
CCCC(O)(CCC)C(=O)NN1CCCCC1,-7.66%,
O=C(O)C[C@H](Cc1ccccc1)C(=O)O,-4.07% [at 11.4 µM],
CSc1ccc2c(c1)N(CC[C@H]1CCCCN1C)c1ccccc1S2,,7.94 µM (active)
Cc1cc(C)cc(-n2c(O)c(C=NC3CCS(=O)(=O)C3)c3ccccc3c2=O)c1 (stereo not given),1.41%,
CCCCn1c(NCc2ccccc2NS(=O)(=O)c2ccc(C)cc2)nc2ccccc21,4.94%,
CC(C)c1ccc(O)c(NC(=O)c2ncn[nH]2)c1,,15.8 µM (active)
CC(C)(C)NC(=S)Nc1ccc(Nc2ccccc2)cc1,,14.1 µM (active)
COc1ccc2c(C)cc(N3CCOCC3)nc2c1,,2.51 µM (active)
CC(C)N(CC(=O)O)CC(=O)O,-20.9% [at 11.4 µM],
C(/C=C\c1ccccc1)=Nc1ccc2c(c1)Cc1ccccc1-2,,0.398 µM (active)
Cc1nnc(S(=O)(=O)c2ccc(N=Nc3c(N)nc(N)nc3N)cc2)s1,-10.2% [at 2.29 µM],
C[N+](C)(C)c1nc(N)nc2c1ncn2[C@H]1O[C@@H](CO)[C@@H](O)[C@H]1O,-4.9% [at 2.29 µM],

SMILES,"activity, negative = inhibition",AC50
C[C@@]12CCC(=O)C=C1CC[C@H]1[C@@H]2[C@@H](O)C[C@]2(C)[C@@H]1CC[C@@]2(O)C(=O)CO,-23.6% [at 11.4 µM],
COc1ccc(S(=O)(=O)N2CCC[C@H]2C(=O)NC2=NCCS2)cc1,-24.4%,
CC(Sc1nc(NCc2ccccc2)nc(N(C)C)n1)C(=O)Nc1ccccc1 (stereo not given),-24.4%,
COC(=O)c1scc(C)c1NC(=O)Cc1ccccc1,,12.6 µM (active)
CCOc1cccc(OCCCNCCCOC)c1,,8.91 µM (active)
COc1ccc(NC(=O)c2ccc(COc3ccccc3)o2)cc1,,2.51 µM (active)
CCOC(=O)c1cc(-c2ccc(Cl)cc2)nc2c1c(C)nn2CCC#N,,0.891 µM (active)
CO[C@@H]1COC(=O)[C@H](Cc2ccccc2)NC(=O)C/C=C\[C@@H](C)[C@H](OC)COC(=O)[C@@H](C)NC(=O)C/C=C\[C@H]1C,-3.56% [at 11.4 µM] and 1.16% [at 11.4 µM],
Cc1cc(Oc2ccccc2)nc(NCc2ccccc2)n1,,12.6 µM (active)
Nc1cc(C(=O)O)[nH]c(=O)n1,-6.95% [at 11.4 µM],
COc1ccc(C(C(=O)Nc2ccc(F)cc2)N(C(=O)Cn2nnc3ccccc32)C2CC2)cc1 (stereo not given),-13.1%,
C[C@@H]1Cc2ccccc2N1NC(=O)c1ccc(Cl)c(S(N)=O)c1 (stereo not given in full),,inactive
Cc1ccccc1CN1CCN(CC(=O)NCCCN2CCN(c3ccc(F)cc3)CC2)C1=O,0.19%,
COC(=O)[C@@]1(Cc2ccccc2)[C@H]2c3cc(C(=O)N4CCCC4)n(Cc4cc(F)cc5c4OCOC5)c3C[C@H]2CN1C(=O)c1ccccc1,-17.1%,
COc1ccc(C2C(C(=O)N3CCOCC3)c3ccccc3C(=O)N2c2ccc(OC)cc2)cc1 (stereo not given),-15.8%,
CCOC(=S)NC(=O)c1sc2ccccc2c1Cl,,1.58 µM (active)
COc1ccc(-c2nc3cnc(N(C)C)nc3n(C[C@H]3CCCO3)c2=O)cc1,,3.16 µM (active)
Cc1noc(C)c1C(=O)N1CCC2(CCCN(c3ccncc3)C2)CC1,7.42%,
COc1ccc(-n2ccnc2SCC(=O)Nc2ccc(OC)cc2OC)cc1,,6.31 µM (active)
CCC(O)CNc1nc(-n2nc(C)cc2C)nc2sc3c(c12)CC(C)(C)OC3 (stereo not given),,14.1 µM (active)
CC(=O)Nc1ccc(S(=O)(=O)N2CCC(N(C)CCC(C)C)CC2)cc1,-6.77%,
COc1ccc(COC(=O)N/N=C2/C[C@@H](O)[C@@H](O)[C@@H]3[C@H]4C(=O)N(c5ccc(F)cc5F)C(=O)[C@@H]4CC[C@@H]23)cc1,-3.56% [at 11.4 µM],
CC(=O)N1CCC2(CC1)CN(Cc1ccccc1)C2,3.64%,
c1ccc(C[C@@H](Nc2cccnc2)c2ccccc2)cc1,,0.2 µM (active)

SMILES,"activity, negative = inhibition",AC50
Nc1ncnc2c1ncn2C[C@@H](O)C(=O)O,-12.5% [at 11.4 µM],
Oc1cc2c(cc1O)CN(C(=S)NCCc1ccc(Cl)cc1)CCC2,,20 µM (active)
COc1ccc(Oc2c(C=O)c3ccccc3n2C)cc1,,14.1 µM (active)
Cn1c(=O)c2[nH]c(CCCCc3nc4ccccc4[nH]3)nc2n(C)c1=O,-15.8% [at 11.4 µM],
Cc1noc(C)c1-c1cc(N2CCN(C)CC2)ncn1,,10 µM (active)
Cc1ccc2nc(NC(=O)CSCC(=O)OCC(=O)c3ccc(Br)cc3)sc2c1,,8.91 µM (active)
Cn1c(Oc2ccccc2)c(C=O)c2ccccc21,,7.08 µM (active)
CCSc1nc2ccccc2n1C(=O)/C=C\c1ccc(OC)c(OC)c1,,6.31 µM (active)
Cc1onc(-c2ccccc2)c1C(=O)NC(CC(=O)O)c1ccc(OC(C)C)cc1 (stereo not given),-19.1%,
C[C@@H](C(=O)Nc1ccc2ccccc2c1)[C@@H]1C[C@@]1(C)[C@@H](N)c1ccccc1,,15.8 µM (active)
Nc1nc2c(ncn2[C@@H]2C=C[C@@H](CO)C2)c(=O)[nH]1,-4.34% [at 11.4 µM],
Nc1ccc(C(=O)C[C@H](N)C(=O)O)cc1O,-4.16% [at 11.4 µM],
COC(=O)c1ccc(NC(=O)N2CCC(O)(c3cccnc3)CC2)cc1,-13.5%,
CC(CCc1ccccc1)NC(=O)C(=O)NCCO (stereo not given),-14%,
Cc1ccc(NC(=S)NC2CCCC2)cc1,,15.8 µM (active)
Cc1cccc(CNc2ccnc(-c3ccccc3Cl)n2)c1,,1.58 µM (active)
COC(=O)c1cc(OC)c(OC)cc1NC(=S)N1CCCCC1,,1.58 µM (active)
OCCN1CCN(CCC=C2c3ccccc3Sc3ccc(Cl)cc32)CC1,,15.8 µM (active)
CC1(C)Cc2ccccc2C(N/N=C/c2cccc(F)c2)=N1,,11.2 µM (active)
NCC(=O)Nc1ccc(Cl)cc1C(=O)c1ccc[nH]1,,3.16 µM (active)
Cc1ccc(CS(=O)(=O)Cc2ccc(C(=O)NCC3CCCO3)o2)cc1 (stereo not given),-7.21%,
CN(C)CC/C=C1\c2ccccc2COc2ccccc21,,15.8 µM (active)
O=C(c1cc(C(F)(F)F)cc(C(F)(F)F)c1)N1CCC[C@@]2(CCN(Cc3ccccc3)C2)C1,,25.1 µM (active)
CCN(CC)S(=O)(=O)c1cc(C(=O)OC)ccc1Cl,,22.4 µM (active)

SMILES,"activity, negative = inhibition",AC50
O=C(c1cc(C(F)(F)F)cc(C(F)(F)F)c1)N1CCC2(CC1)CN(c1ccccc1)C2,-15.7%,
OC[C@@H]1O[C@@H](N2CCN([C@@H]3O[C@@H](CO)[C@@H](O)[C@H](O)[C@H]3O)CC2)[C@@H](O)[C@H](O)[C@H]1O,-9.68% [at 2.29 µM],
Cc1cccc(OCC(=O)NNC(=O)CSc2ncc(C#N)c(N)n2)c1,-11.1%,
CN1CCN(c2ncc3nc(CCc4ccccc4)c(=O)n(C)c3n2)CC1,,12.6 µM (active)
CCOc1nc(N2CCCCC2)nc(-n2cc(-c3ccccc3)nn2)n1,,2.51 µM (active)
CCOc1ccc(C(C)=O)cc1N1C(=O)C2C(C1=O)C1C=CC2C12CC2 (stereo not given),-21.9%,
O=C(Nc1ccccc1)N1CCCC2(CCN(C(=O)c3ccco3)CC2)C1,,20 µM (active)
CN(C)c1nc(C#N)nc(N2CCOCC2)n1,,1.58 µM (active)
O=C(NCCN1CCN(C(=O)C(c2ccccc2)c2ccccc2)CC1)C(=O)Nc1ccccc1,-23%,
CC(C)CN1CC[C@@]2(CCCN(C(=O)c3cnccn3)C2)C1,-15.1%,
CCCCCC(=O)N1CC2(CC(c3cccc(NC(=O)c4ccccc4)c3)=NO2)C[C@@H]1C(N)=O (stereo not given in full),-22.2%,
COc1ccc(CCC(C)Nc2cccc(F)c2)cc1 (stereo not given),,3.55 µM (active)
Cc1cc(Cl)ccc1OCC(=O)NCc1ccncc1,,1.12 µM (active)
CCCCOC(=O)c1cc2c(cn1)[nH]c1ccccc12,,0.158 µM (active)
CCOC(=O)c1c(NC(=O)/C=C/c2ccc3c(c2)OCO3)sc(C)c1C,-23.6%,
O=C(NNS(=O)(=O)c1ccc(Cl)cc1)c1cnn(-c2ccccc2)c1-n1cccc1,,17.8 µM (active)
C[N+](C)(C)CCO,-2.79%,
CC(C)C(NS(=O)(=O)c1cccs1)C(=O)NCCN1CCN(c2ccccc2)CC1 (stereo not given),-16.6%,
CCCC1(C(=O)OC)C=C2C(=C(C(C)C)C(=O)C2C)CN1 (stereo not given),-20.3%,
O=C(c1ccccc1)[C@H](Nc1ccc2ccccc2c1)c1ccccc1,,0.794 µM (active)
O=C(CCC(=O)c1cccs1)OCC(=O)N1CCN(C(=O)c2ccco2)CC1,-25.3%,
COC(=O)C/C=C\[C@@H](C)[C@@H](CO)NS(=O)(=O)c1ccc(C)cc1,-0.334% [at 11.4 µM],
COc1cccc(-c2ccc3ncnc(N(C)Cc4ccco4)c3c2)c1,,1.26 µM (active)
